# “And” between values parts separate entries of the source, which are not always exact repeats. Identical values can stand only once. Inconclusive results are not listed. A call without a number means that no potency is given here. The source made the active and inactive calls. Unless noted, the call rests on the fitted dose curve; in most records, active means well fitted curve in the direction sought with a large enough effect; inconclusive means small, poorly fitted or top-dose-only effect, or another doubt; inactive means no such curve, though single readings can be large; an effect the other way counts as inactive or inconclusive.
# Assays:
# [1] = Cell Viability - SH-SY5Y (AID 544); conditions: SH-SY5Y neuroblastoma cell viability; viability change, negative = cytotoxic: at 92.2 µM (top of the series); further: nearly all actives have a fitted effect of over 55% in size
# Summary of the method: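 Human neuroblastoma SH-SY5Y cells (1500/well) in complete medium were exposed to compounds for 40 hr at 37 °C; intracellular ATP was then quantified by CellTiter-Glo luminescence after 20 min at room temperature. AC50 came from Hill-equation concentration-response fits.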
# [2] = Cellular Toxicity (caspase-3) Jurkat (AID 655); conditions: Jurkat caspase-3 activation, luminescence; caspase-3 activation: at 92.2 µM (top of the series), DMSO = 0%, tamoxifen = 100%;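 further: cells exposed to compound for 16 h at 37 °C before reading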
# Summary of the method: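 5000 Jurkat cells/well; compound 16 hr, 37 °C; Caspase-Glo 3/7 added, 20 min RT; luminescence read. Norm: DMSO = 0%, tamoxifen 100 uM = 100%. AC50, Hill model.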
# [3] = MultiTox-Fluor Cytotoxicity Assay - LYMP1-003 - Live Cells (AID 962);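 further: cytotoxic hits lower the live-cell protease signal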
# Summary of the method: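 LYMP1-003 human lymphoblastoid cells (2500/well) in complete medium were preincubated 5 hr at 37 C, then exposed to compounds for 16 hr at 37 C. Live-cell protease cleavage of GF-AFC read by fluorescence (Ex/Em 405/510); AC50 from Hill fits.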
# [4] = Cell Viability - LYMP1-003 - Assay at 24 hr (AID 963)
# Summary of the method: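 Human lymphoblastoid LYMP1-003 cells (2500/well) were rested 5 hr at 37 C, then exposed to compounds in complete medium for 24 hr at 37 C. Cellular ATP was quantified by CellTiter-Glo luminescence, and AC50 values came from Hill fits of concentration-response data.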
# [5] = Cell Viability - LYMP1-003 - Assay at 40 hr (AID 964); further: nearly all actives have a fitted effect of over 60% in size
# Summary of the method: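 Human lymphoblastoid LYMP1-003 cells, 2500/well in complete medium, rested 5 hr at 37 C, then exposed to compounds for 40 hr at 37 C. Viability read as intracellular ATP by CellTiter-Glo luminescence; AC50 from Hill fits of concentration-response data.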
# [6] = Cell Viability - LYMP2-003 (AID 965);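 further: cells exposed to compounds for 24 h before reading; nearly all actives have a fitted effect of over 50% in size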
# Summary of the method: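 Seed 2500 lymphoblastoid cells/well; incubate 5 hr, 37 C; add compounds; incubate 24 hr, 37 C; add CellTiter-Glo, 30 min RT; read luminescence. AC50 from Hill fit.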
# [7] = Cell Viability - LYMP2-004 (AID 966); further: nearly all actives have a fitted effect of over 65% in size
# Summary of the method: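 Human lymphoblastoid cells (2500/well) in complete medium were treated with compounds for 24 hr at 37 C, then intracellular ATP was measured by CellTiter-Glo luminescence. AC50 values came from Hill-equation fits of concentration-response data.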
# [8] = Cell Viability - LYMP2-017 (AID 972); further: nearly all actives have a fitted effect of over 55% in size
# Summary of the method: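 Human lymphoblastoid cells (2500/well) were seeded in complete medium, held 5 hr at 37 C, then exposed to compounds for 24 hr at 37 C. Intracellular ATP was read by CellTiter-Glo luminescence after 30 min at room temperature, with AC50 values from Hill-equation fits.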
# [9] = Cell Viability - LYMP2-019 (AID 973); further: nearly all actives have a fitted effect of over 55% in size
# Summary of the method: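 Human lymphoblastoid cells were seeded at 2500 cells/well, preincubated 5 hr at 37 C, then exposed to compounds for 24 hr at 37 C in complete medium. Intracellular ATP was measured by CellTiter-Glo luminescence; AC50 from Hill fits.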
# [10] = Cell Viability - LYMP2-025 (AID 976)
# Summary of the method: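 Human lymphoblastoid LYMP2-025 cells (2500/well) were pre-incubated 5 hr at 37 C, then treated with compounds for 24 hr at 37 C in complete medium. Viability was read as intracellular ATP by CellTiter-Glo luminescence; AC50 from Hill fits.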
# [11] = Cell Viability - LYMP2-007 (AID 979);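 further: cells exposed to compound for 24 h before reading; nearly all actives have a fitted effect of over 60% in size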
# Summary of the method: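 Human lymphoblastoid cells (2500/well) were plated in complete medium, incubated 5 hr at 37 C, then exposed to compounds for 24 hr at 37 C. Intracellular ATP was read by CellTiter-Glo luminescence after 30 min at room temperature; AC50 from Hill fits.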
# [12] = Cell Viability - LYMP2-008 (AID 980); further: nearly all actives have a fitted effect of over 60% in size
# Summary of the method: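 Human lymphoblastoid cells (2500/well) were plated, held 5 hr at 37 C, then exposed to compounds for 24 hr at 37 C in complete medium. Intracellular ATP was read by CellTiter-Glo luminescence; AC50 from Hill-fitted concentration-response.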
# [13] = Cell Viability - LYMP2-012 (AID 982);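 further: cellular ATP by luciferase luminescence where a drop means cytotoxicity; cells exposed to compound for one day before reading; nearly all actives have a fitted effect of over 55% in size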
# [14] = Cell Viability - LYMP2-014 (AID 983); further: nearly all actives have a fitted effect of over 50% in size
# Summary of the method: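 Human lymphoblastoid cells (2500/well) were pre-incubated 5 hr at 37 C, then exposed to compounds in complete medium for 24 hr at 37 C. Intracellular ATP was read by CellTiter-Glo luminescence after 30 min at room temperature; AC50 from Hill fits.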
# [15] = Cell Viability - LYMP2-018 (AID 985);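 further: compound exposure lasted 24 hr at 37 °C; nearly all actives have a fitted effect of over 50% in size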
# Summary of the method: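 Human lymphoblastoid cells (2500/well) were pre-incubated 5 hr at 37 C, then exposed to compounds for 24 hr at 37 C in complete medium. Viability was read as intracellular ATP by CellTiter-Glo luminescence; AC50 values came from Hill-equation fits.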
# [16] = Cell Viability - LYMP1-002 - Assay at 40 hr (AID 994); further: nearly all actives have a fitted effect of over 60% in size
# Summary of the method: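 Human lymphoblastoid cells, 2500/well in complete medium, were preincubated 5 hr at 37 C, then exposed to compounds for 40 hr at 37 C. Intracellular ATP was read by CellTiter-Glo luminescence after 30 min at room temperature; AC50 from Hill-equation fits.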
# [17] = qHTS assay for small molecule agonists of retinoid X receptor alpha signaling (AID 588544; calls by dose curve); conditions: HEK293T RXRa-UAS-bla, beta-lactamase reporter, 18 h; 530 nm emission
# [18] = target: Retinoic acid receptor RXR-alpha (Homo sapiens) (UniProt P19793); assay: as above
# Retinoic acid receptor RXR-alpha (Homo sapiens), sequence (P19793 whole entry, looked up): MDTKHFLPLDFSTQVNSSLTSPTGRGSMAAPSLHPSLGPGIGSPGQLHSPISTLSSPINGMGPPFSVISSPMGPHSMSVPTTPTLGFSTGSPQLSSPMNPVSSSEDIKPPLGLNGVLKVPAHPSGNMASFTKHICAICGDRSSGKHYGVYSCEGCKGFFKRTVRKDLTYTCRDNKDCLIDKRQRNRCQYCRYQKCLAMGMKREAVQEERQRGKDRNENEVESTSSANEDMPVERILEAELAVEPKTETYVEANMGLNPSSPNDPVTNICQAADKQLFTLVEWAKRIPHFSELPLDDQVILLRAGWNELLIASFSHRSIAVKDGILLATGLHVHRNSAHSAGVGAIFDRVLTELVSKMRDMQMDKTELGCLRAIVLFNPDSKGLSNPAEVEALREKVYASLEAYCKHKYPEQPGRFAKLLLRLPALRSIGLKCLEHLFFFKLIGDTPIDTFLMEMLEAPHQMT
# [19] = qHTS assay for small molecule antagonists of retinoid X receptor alpha signaling (AID 588546); conditions: HEK293T RXRa-UAS-bla, beta-lactamase ratio, antagonist mode; measured here: W530 green channel, cytotoxicity proxy;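 further: cells stimulated with 9-cis-retinoic acid as agonist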
# Summary of the method: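 Beta-lactamase reporter inhibition, read as CCF4 fluorescence ratio (ex 405, em 460/530 nm) after 2 h at RT. HEK293T UAS-bla cells, 2500/well, were stimulated with 9-cis-RA at 500 or 100 nM final alongside test compound for 18 h at 37 C.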
# [20] = qHTS assay for small molecule antagonists of the retinoid-related orphan receptor gamma (ROR-gamma) signaling pathway - cell viability counter screen (AID 720652; active means well fitted curve in the direction sought with a large enough effect in the repeat runs; an effect the other way counts as inactive or inconclusive;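 further: CHO reporter cells with doxycycline-induced ROR-gamma expression; compound exposure lasted 16 hr before ATP read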)
# Summary of the method: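 Counter screen in CHO cells carrying TET-inducible ROR-gamma and an ROR response element-luciferase reporter; cells plated 5 hr, compound pinned, doxycycline added, then 16 hr at 37 C. Viability read as intracellular ATP by CellTiter-Glo luminescence.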
Structure (SMILES),Potency [1],caspase-3 activation [2],outcome [3],outcome [4],Potency [5],Potency [6],Potency [7],Potency [8],Potency [9],Potency [10],Potency [11],Potency [12],Potency [13],Potency [14],Potency [15],Potency [16],max response [17],outcome [18],max response [19],Potency [20]
NC1CCC(CC2CCC(N)CC2)CC1 (stereo not drawn),inactive,0.418% (inactive),inactive,inactive,inactive,inactive,inactive,inactive,inactive,inactive,inactive,inactive,inactive,inactive,inactive,inactive,8.4%,inactive,2.2% and -10.5%,inactive
CC(C)(Cl)Cl,inactive,-0.572% (inactive),inactive,inactive,inactive,inactive,inactive,inactive,inactive,inactive,inactive,inactive,inactive,inactive,inactive,inactive,-10.7%,inactive,-1.69%,inactive
Oc1c(Cl)cccc1Cl,inactive,2.96% (inactive),inactive,inactive,inactive,inactive,inactive,inactive,inactive,inactive,inactive,inactive,inactive,inactive,inactive,inactive,9.22%,inactive,-9.58%,inactive
CC(Cl)CCl (stereo not drawn),inactive,0.191% (inactive),inactive,inactive,inactive,inactive,inactive,inactive,inactive,inactive,inactive,inactive,inactive,inactive,inactive,inactive,-14.1%,inactive,-10%,inactive
CN(C)c1ccccc1,inactive,0.927% (inactive),inactive,inactive,inactive,inactive,inactive,inactive,inactive,inactive,inactive,inactive,inactive,inactive,inactive,inactive,-3.38%,inactive,5.14%,inactive
Clc1ccccc1,inactive,1.44% (inactive),inactive,inactive,inactive,inactive,inactive,inactive,inactive,inactive,inactive,inactive,inactive,inactive,inactive,inactive,-8.37%,inactive,-7.38%,inactive
Nc1ccc(-c2ccc(N)cc2)cc1,inactive,0.684% (inactive),inactive,inactive,inactive,inactive,inactive,inactive,inactive,inactive,inactive,inactive,inactive,inactive,inactive,inactive,-10.1%,inactive,-2.33%,inactive
CN(C)C(=O)Nc1ccc(Cl)cc1,inactive,-0.0397% (inactive),inactive,inactive,inactive,inactive,inactive,inactive,inactive,–,inactive,inactive,inactive,inactive,inactive,inactive,-9.88% and -12.4%,inactive,-7.13% and -6.88%,inactive
Cc1cc(-c2ccc(N)c(C)c2)ccc1N,inactive,1% (inactive),inactive,inactive,inactive,inactive,inactive,inactive,inactive,inactive,inactive,inactive,inactive,inactive,inactive,inactive,-4.96% and -4.31%,inactive,-15.7% and -12.6% and -3.84%,inactive
OCCOCCO,inactive,-0.825% (inactive),inactive,inactive,inactive,inactive,inactive,inactive,inactive,inactive,inactive,inactive,inactive,inactive,inactive,inactive,-9.96%,inactive,2.28%,inactive
Cc1ccc(N)c(C)c1,inactive,1.21% (inactive),inactive,inactive,inactive,inactive,inactive,inactive,inactive,inactive,inactive,inactive,inactive,inactive,inactive,inactive,-7.75%,inactive,1.29%,inactive
Nc1cccc(Cl)c1,inactive,11.8% (inactive),inactive,inactive,inactive,inactive,inactive,inactive,inactive,inactive,inactive,inactive,inactive,inactive,inactive,inactive,4.67%,inactive,0.683%,inactive
CCCCOC(=O)c1ccccc1N,inactive,1.19% (inactive),inactive,inactive,inactive,inactive,inactive,inactive,inactive,inactive,inactive,inactive,inactive,inactive,inactive,inactive,-10.9%,inactive,-0.876%,inactive
Clc1ccc(C(Cl)(Cl)Cl)cc1Cl,inactive,0.663% (inactive),inactive,inactive,inactive,inactive,inactive,inactive,inactive,–,inactive,inactive,inactive,inactive,inactive,inactive,-3.09%,inactive,-6.09%,inactive
Cc1ccc(N=C=O)cc1N=C=O,inactive,0.0584% (inactive),inactive,inactive,inactive,inactive,inactive,inactive,inactive,inactive,inactive,inactive,inactive,inactive,inactive,inactive,-4.25% and -19.3%,inactive,4.82% and -6.24%,inactive

# Reference: PubChem BioAssay (NCATS)
